Data: PubChem BioAssay (EPA / NIEHS)
The source made the active and inactive calls. Rule for the calls: active = hit-call score of the fitted dose curve at least 0.9, where 1 is the maximum; inactive = score below 0.9.

What follows are compounds tested on X-box binding protein 1 (XBP1), XBP1 (gene 7494) (assay: LTEA_HepaRG_XBP1: Life Technologies and Expression Analysis (LTEA) Assay for X-box binding protein 1 (XBP1) using HepaRG (AID 2283540)). Details: mRNA level, 48 h; actives raise or lower the signal.
Description: LTEA_HepaRG is a cell based, multiplexed-readout assay that uses HepaRG, a human liver cell line, with measurements taken at 48 hours after chemical dosing on a 96-well plate.LTEA_HepaRG_XBP1 is one of 102 assay component(s) measured in the LTEA HepaRG cell culture assay. It is a marker of Diseases associated with XBP1 including Major Affective Disorder 7 and Bipolar Disorder.Data from the assay component LTEA_HepaRG_XBP1 was analyzed into 1 endpoint. This assay endpoint, LTEA_HepaRG_XBP1, was analyzed with bidirectional fitting relative to DMSO as the negative control and baseline of activity. Using a type of inducible reporter, measures of mRNA induction for gain or loss-of-signal activity can be used to understand regulation of transcription factor activity. To generalize the intended target to other relatable targets, this assay endpoint is annotated to the dna binding intended target family, where the subfamily is basic leucine zipper.
A total of 1060 chemcials from the ToxCast library were tested in eight-point concentration-response experiments. Cell culture and cytotoxicity assays were conducted at Thermo Fisher Scientific's Custom Services facility (Madison, WI). A single lot of human HepaRG cells (Thermo Fisher Scientific, Frederick, MD) was used for the cell culture experiments. 96-well format collagen type I coated plates of human HepaRG cells were prepared using established methods. Briefly, cryopreserved HepaRG cells were thawed, plated at a density of approximately 100,000 cells/well in HepaRG Thaw, Plate, and General Purpose media (HPRG770, Thermo Fisher Scientific), and incubated for 48 hours. 0.5% DMSO was selected as vehicle control to balance the requisite need of DMSO in HepaRG cultures to maintain differentiation (for example, baseline metabolism, proportions of hepatocytes vs. cholangiocytes), while enabling further hepatic receptor pathway activation (for example, PXR and CAR) in response to chemical exposure. 48 hours after plating, the culture medium was replaced with HepaRG Serum-Free Incudtion Media. Cells were exposed to each test chemical in duplicate and maintained in CO2 incubators for another 48 hours. Chemical plates were thawed to room temperature and 200x concentrations of treatment groups were prepared. 8-point conentration-reponse curves were made with the highest exposure at 100 uM, followed by half-log dilutions, all in 0.5% DMSO. Each test plate contained variouse controls, induction positive controls (1mM phenobarbital), cytotoxicity positive controls ([…] aflatoxin B1), vehicle controls (0.5% DMSO), and total lysis controls (0.5% DMSO). Cell morphology images were taken using an Essen IncuCyte FLR automated microscope, with six 96-well plates imaged in about 24 minutes. Images were captured and exported and JPEG files. Spent culture media was transfered to black-well plates for the LDH assay, and remaining media was sorted at -80 C for later use. Cells were treated with RLT buffer and frozen until shipped for gene expression analysis. Total RNA was isolated from the cell suspension in 75 uL of Buffer RLT (Qiagen, Germantown, MD 20874) by Quintiles/Expression Analysis (Durham, NC) using a custom isolation procedure. Total RNA from each plate well was transferred to a preamplification plate. Fluidigm's 96.96 Dynamic ArrayTM (Fluidigm, Amsterdam, the Netherlands) technology was used for gene expression analyses by quantitative reverse transcription polymerase chain reaction (qRT-PCR, performed by Quintiles/Expression Analysis, Durham, NC)89. Standard TaqManTM Assays (Applied Biosystems/ThermoFisher Scientific, Foster City, CA) were used to assess the expression of 93 genes selected based on their selectivity and sensitivity to important hepatic receptors known to be modulated by environmental chemicals; importance in human hepatocyte functionality; and hepatotoxicity. […]

Compound	outcome
COc1ccccc1N	inactive
O=C(O)C1(c2ccc3c(c2)OC[C@H](Cc2ccc(-c4ccccc4)cc2)[C@H]3O)CCCC1	inactive
CC(C)(C)c1ccccc1O	inactive
OCCN(CCO)CCO	inactive
CCCCCCCCCCCCc1cccc(S(=O)(=O)O)c1	inactive
Oc1c(Cl)cc(Cl)cc1Cl	inactive
O=C(N[C@H]1CN2CCC1CC2)c1ccc2c(c1)OCCO2	inactive
CC(C)O.CC(C)O.OCCN(CCO)CCO.OCCN(CCO)CCO.[Ti]	inactive
CN(C)C(=S)S	inactive
N#Cc1cccnc1	inactive
Cc1cc(C)cc(C)c1	inactive
Clc1cccc(Cl)c1	inactive
Oc1cc(Cl)c(Cl)cc1Cl	inactive
Clc1cccc(Cl)c1Cl	inactive
